HT1080 IDH1KD tx = kills HT-1080 cells with IDH1 knockdown; HT-1080 IDH1 knockdown viability, ATP luminescence, 48 h; Potency, µM (highest dose often 46.1 µM), for inactives: at the top dose activity, negative = toxicity, hits mostly cytotoxic; hit rate 2% among 360,000; AID 686971;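 further: 0% = DMSO wells and -100% = cell-free medium wells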
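After a 2 h attachment period, IDH1KD HT-1080 cells took pin-transferred compound for 48 h at 37 °C; ATP-based luminescence after 10 min room-temperature reagent incubation reported viability.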
DT40 TDP1 no CPT = qHTS for Inhibitors of human tyrosyl-DNA phosphodiesterase 1 (TDP1): qHTS in cells in absence of CPT | hit rate 15% among 420,000 | Potency, µM (highest dose often 46.2 µM), without a hit: at the highest dose activity change, negative = growth inhibition, actives largely listed as inhibitors | DT40 Tdp1-/- hTDP1 cells, no CPT, ATP luminescence, 48 h | AID 686978, 2013; further: nearly all actives have a fitted effect of over 55% in size
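Growth kinetics read by CellTiter-Glo luminescence after ≥48 hr at 37 °C. Cells: DT40 Tdp1-/- stably carrying human TDP1, 400 per well, compound exposure in the absence of CPT (DMSO vehicle).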
HT1080-NT tox = kills 2HG-producing HT-1080-NT fibrosarcoma cells; HT-1080-NT fibrosarcoma viability, CellTiter-Glo ATP luminescence, 48 h; hit rate 1.6% among 360,000; Potency, µM (titrated, usually from 46.1 µM), inactives show at the highest dose activity, negative = less viability, actives largely listed as cytotoxic;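 further: NT is the 2HG producing partner of a matched IDH1 knockdown line; 0% = DMSO-treated cells and -100% = media-only wells without cells; nearly all actives have a fitted effect of over 55% in size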
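Toxicity toward the 2HG-producing NT line was scored as %Activity, normalised to DMSO and no-cell wells, from CellTiter-Glo luminescence after 48 hours' treatment.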
KB-3-1 cytotox = KB-3-1 parental cell cytotoxicity; AID 1347075; KB-3-1 viability, CellTiter-Glo ATP luminescence, 72 h; Potency, µM (titrated, usually from 46.1 µM), actives largely listed as cytotoxic; hit rate 1.4% among 400,000; further: nearly all actives have a fitted effect of over 60% in size
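Luminescent ATP read-out (CellTiter-Glo) measures survival of drug-naive KB-3-1 cells after 72 h compound exposure at 37 °C. Titration series was screened from lowest to highest concentration, with DMSO vehicle plates as background controls.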
TDP1 cell CPT = DT40-hTDP1 cell growth loss with CPT; chicken DT40 Tdp1-/-;hTDP1 cells + 20 nM CPT, ATP luminescence, 48 h; Potency, µM (doses to about 46.2 µM), for the others: top-dose activity change, negative = growth inhibition, usual class: inhibitors; hit rate 12% among 420,000; further: nearly all actives have a fitted effect of over 55% in size
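Cell growth measured by CellTiter-Glo luminescence after a minimum 48 h, 37 C compound exposure with 20 nM CPT in Tdp1-knockout DT40 cells stably expressing hTDP1, seeded 400/well; qHTS titration format.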
KB-V1 cytotox = kills drug-selected multidrug resistant KB-V1 cells. Potency, µM (top dose mostly 46.1 µM), usual class: cytotoxic. hit rate 3.4% among 400,000. KB-V1 MDR cells viability, CellTiter-Glo, 72 h; further: nearly all actives have a fitted effect of over 60% in size
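KB-V1, DMEM (no phenol red) + 10% FBS; cpd pin-transferred, titration series; 72 h, 37 degrees C; CellTiter-Glo, luminescence. Data normalized, curve-fit.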
An asterisk follows results filed as active; i = inactive; ? = inconclusive; / = no result shown. Hits are enriched below; roughly 19% of the tested compounds scored in any of these assays. The call rests on the fitted dose curve; in most records, active means well fitted curve in the direction sought with a large enough effect; inconclusive means small, poorly fitted or top-dose-only effect, or another doubt; inactive means no such curve, though single readings can be large; an effect the other way counts as inactive or inconclusive. Unless noted, on the % scale 0 is the no-effect control and ±100 the full control effect; potency means the concentration at half of the fitted maximal effect.

SMILES	HT1080 IDH1KD tx	DT40 TDP1 no CPT	HT1080-NT tox	KB-3-1 cytotox	TDP1 cell CPT	KB-V1 cytotox
CCN(CC)S(=O)(=O)c1ccc(N/N=C/c2ccc(O)cc2)nc1	-16%	-27%	-28%	i	?	i
Oc1ccc(NCc2ccccc2OCc2ccccc2Cl)cc1	/	5.2µM*	/	/	15µM*	/
CCc1sc(C(=O)NC)cc1Br	-10%	35%	12%	i	4%	i
O=C(N/N=C/c1ccc(N2CCCCC2)o1)c1ccccc1	?	12µM*	-26%	?	9.2µM*	i
CCc1ccccc1NC(=O)Cn1c(=O)n(CCCCCC(=O)NCc2ccc(C)cc2)c(=O)c2sccc21	/	?	/	?	?	i
COc1ccccc1C=Cc1ccnc2ccccc12	0%	?	1%	?	?	?
CCOc1ccc(-c2cc(OC(=O)c3ccc(F)cc3)c3c(C)oc(C)c3c(=O)c2)cc1	/	16µM*	/	i	?	i
CCN1CCN(c2oc(-c3ccc(COc4ccccc4C)o3)nc2C#N)CC1	/	?	/	21µM*	?	i
Cc1c(C#N)c(N=CN(C)C)c(C(=O)c2ccccc2)n1-c1ccc(Br)cc1	-10%	?	-4%	i	18µM*	i
Cc1ccc(CN2CCN(Cc3cn(C(C)C)c4ccccc34)CC2CCO)o1 (stereo unspecified)	-25%	-25%	-21%	i	?	?
COc1ccc(C(c2c(NC(=O)c3ccco3)sc(C)c2C)N2CCOCC2)cc1 (stereo unspecified)	7%	?	0%	i	?	?
O=[N+]([O-])c1ccc(C(O)CN2CCN(Cc3ccccc3)CC2)cc1 (stereo unspecified)	-8%	7%	1%	i	7%	i
CSc1ncccc1C(=O)Nc1cccc(S(=O)(=O)N2CCCCCC2)c1	-10%	29µM*	-5%	i	?	i
C[C@H](CO)N1C[C@H](C)[C@@H](CN(C)C(=O)c2ccccc2)OCc2cnnn2CCCC1=O	12%	8%	8%	i	4%	i
Cc1ccc(-n2nc(CO)c(C(=O)NCCCCc3ccccc3)n2)cc1C	/	-18%	/	/	-16%	/
COc1ccccc1N1CCN(CC(=O)N2CCCC2)CC1	20%	6%	28%	i	6%	i
CCCc1nn2c(=O)cc(COC(=O)CNC(=O)COc3ccc(C)cc3)nc2s1	/	-11%	/	i	0%	i
Cc1ccc(C2=NC(C(F)(F)F)(C(F)(F)F)c3c(n(-c4ccc(F)cc4)c(=O)[nH]c3=O)N2)cc1	-2%	23µM*	-3%	10µM*	23µM*	21µM*
CCOC(=O)c1c(C)[nH]c(C(=O)OC(C(=O)N(C)C)c2ccccc2)c1C (stereo unspecified)	/	10µM*	/	?	10µM*	i
COc1ccc(OC)c(NC(=O)Nc2nnc([C@H]3C[C@H](O)[C@@H](CO)O3)s2)c1	8%	-17%	?	i	-5%	i
Cc1ccnc(NC(=S)N2CCN(c3cccc([N+](=O)[O-])c3)CC2)c1	/	/	/	i	/	i
CC1(C)Cc2ccccc2-c2nnc(SCC(=O)Nc3nc4ccccc4s3)n21	5%	?	1%	?	?	3.3µM*
CCOC(=O)CSc1nnc([C@H](Cc2ccccc2)NC(=O)OC(C)(C)C)o1	-21%	-3%	8%	i	-2%	i
Cc1ccc(Nc2nc(C)c(CCC(C)C)c(=O)[nH]2)cc1	7%	18µM*	8%	i	?	i
Cc1ccc(N2C(=O)C(Cl)=C(N3CCCCCC3)C2=O)c(C)c1	-10%	15µM*	0%	i	?	i

Screening results from PubChem BioAssay.
